# Reference: the OligoGym collection
# Biological target: BEST2
# Assay: pooled miR-30 sensor sort-seq; sequence = guide strand
# Settings: shRNA
row,Sequence,sensor-assay potency score (higher = more potent)
1,ATACATCTCGTCCACTGCCAGC,-1.42
2,TTAAGGGCGCTGTTGTCGCGGA,-1.06
3,TTCAGGTTTTCAAACTTCTTGC,-0.208

# Biological target: BIRC8
# Assay: as above
# Settings: shRNA
row,Sequence,sensor-assay potency score (higher = more potent)
1,TCGTATAGCTTCTTGTAGCATA,-0.43
2,TTGAAATCAATAACCGCGCTGC,1.02
3,TAGTTTGTACCAGAGCTCCCTC,-0.717
4,TCTTCTAGCAGATATTTGCAAC,-1.19
5,TTGTTAACGGAGTACATCCATG,-1.22
6,TTTCTTGGTAGTTTGTACCAGA,-0.312
7,TTGCTTGAAATCAATAACCGCG,0.0701
8,TTTACAAAGCTTCTCCTCTTGC,-0.189
9,TTTCTGTAGTGTCTTTCTGAGC,-1.49
10,TGCAACAAGAACCTCAAGCGTT,-0.815
11,TAGATCTGCAACAAGAACCTCA,0.199
12,TTCTTTTAGTTAGTGATGGTGT,0.0164
